According to PubChem BioAssay (NCI):
This is part of a sample that, as a whole, favours compounds with a hit. Of some 79,000 tested, about 15% had one in any assay. Active and inactive are the calls of the source. Cut-off read from the data, not from the text of the source: active = growth inhibition above about 70%; inactive = the rest.

What was measured:
[1] = NCI Yeast Anticancer Drug Screen. Data for the wt2 strain (AID 169);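 note: 0% = growth of vehicle-treated yeast cultures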; settings: S. cerevisiae wt2 strain growth inhibition, stronger effect = higher value
Procedure, shortened: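 Inhibition of yeast growth was determined after compound treatment, normalised to controls receiving only vehicle.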

[2] = NCI Yeast Anticancer Drug Screen. Data for the mlh1 strain (AID 171);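 note: 0% = growth of vehicle-treated control cultures of the same strain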; settings: S. cerevisiae mlh1 strain growth inhibition, stronger effect = higher value
Procedure, shortened: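 Vehicle-normalised growth inhibition of a repair- or checkpoint-altered yeast strain following compound treatment.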

[3] = NCI Yeast Anticancer Drug Screen. Data for the sgs1 strain (AID 173);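 note: 0% = growth of vehicle-only control cultures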; settings: S. cerevisiae sgs1 mutant, stronger effect = higher value
Procedure, shortened: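 Screen format: yeast with repair or checkpoint alterations, compound exposure, growth read relative to vehicle.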

[4] = NCI Yeast Anticancer Drug Screen. Data for the mlh1 rad18 strain (AID 175); settings: S. cerevisiae mlh1 rad18 strain growth inhibition, stronger effect = higher value
Procedure, shortened: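 Vehicle-treated cultures served as the reference for growth inhibition in a yeast strain carrying DNA damage repair alterations exposed to each compound.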

[5] = NCI Yeast Anticancer Drug Screen. Data for the rad18 strain (AID 177); settings: S. cerevisiae rad18 mutant growth inhibition, stronger effect = higher value
Procedure, shortened: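 Test articles were incubated with altered yeast defective in DNA damage repair. Results are given as inhibition of growth versus vehicle.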

[6] = NCI Yeast Anticancer Drug Screen. Data for the rad52 strain (AID 147);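 note: 0% = growth of vehicle-treated control cultures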; settings: S. cerevisiae rad52 mutant growth inhibition, stronger effect = higher value
Procedure, shortened: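 Vehicle-treated cultures served as the reference for growth inhibition of compound-exposed yeast bearing a DNA repair mutation.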

[7] = NCI Yeast Anticancer Drug Screen. Data for the wt1 strain (AID 149);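 note: 0% = growth of vehicle-treated wt1 cultures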; settings: S. cerevisiae wt1 strain (SPY 50644) growth inhibition, stronger effect = higher value
Procedure, shortened: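 wt1 yeast, compound-treated; % growth inhibition vs vehicle control.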

[8] = NCI Yeast Anticancer Drug Screen. Data for the rad50EPP+ strain (AID 151);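 note: 0% = growth of vehicle-treated control cultures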; settings: S. cerevisiae rad50 mutant strain, stronger effect = higher value
Procedure, shortened: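 In this screen, rad50EPP+ yeast were exposed to compounds. Growth inhibition was scored against vehicle-treated controls.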

[9] = NCI Yeast Anticancer Drug Screen. Data for the mgt1 strain (AID 153); settings: S. cerevisiae mgt1 mutant growth inhibition, stronger effect = higher value
Procedure, shortened: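 mgt1 strain exposed; growth vs vehicle control recorded as inhibition.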

[10] = NCI Yeast Anticancer Drug Screen. Data for the rad50 strain (AID 155);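 note: 0% = growth of vehicle-only cultures of the same strain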; settings: S. cerevisiae rad50 strain growth inhibition, stronger effect = higher value
Procedure, shortened: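 Genetically altered yeast (DNA repair pathway); compound treatment; growth inhibition vs vehicle ctrl.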

[11] = NCI Yeast Anticancer Drug Screen. Data for the mec2-1 strain (AID 157); settings: S. cerevisiae mec2-1 strain, stronger effect = higher value
Procedure, shortened: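 Vehicle-treated cultures served as reference for growth inhibition of compound-exposed mec2-1 yeast.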

[12] = NCI Yeast Anticancer Drug Screen. Data for the rad14 strain (AID 159);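 note: 0% = growth of vehicle-treated control cultures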; settings: S. cerevisiae rad14 strain growth inhibition, stronger effect = higher value
Procedure, shortened: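 Test compounds were applied to a repair-deficient yeast strain. Its growth was then compared with that of cultures given vehicle alone, and inhibition was expressed relative to those controls.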

[13] = NCI Yeast Anticancer Drug Screen. Data for the sgs1 mgt1 strain (AID 161);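 note: 0% = growth of cultures given vehicle only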; settings: S. cerevisiae sgs1 mgt1 strain, stronger effect = higher value
Procedure, shortened: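 Test agents were incubated with a DNA-repair-mutant yeast strain. Growth was then read and compared against vehicle-treated controls.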

[14] = NCI Yeast Anticancer Drug Screen. Data for the CLN2oe strain (AID 163);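 note: 0% = growth of vehicle-only control cultures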; settings: S. cerevisiae CLN2oe strain, stronger effect = higher value
Procedure, shortened: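 Inhibition relative to vehicle-treated yeast is reported. Cells: strain with genetic alteration in cell-cycle control, grown with compound.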

[15] = NCI Yeast Anticancer Drug Screen. Data for the cln2 rad14 strain (AID 165);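 note: 0% = growth equal to vehicle treated cultures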; settings: S. cerevisiae cln2 rad14 strain, stronger effect = higher value
Procedure, shortened: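 Each compound was tested on cln2 rad14 yeast. Inhibition of growth was calculated against vehicle-exposed controls.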

[16] = NCI Yeast Anticancer Drug Screen. Data for the bub3 strain (AID 167); settings: S. cerevisiae bub3 mutant strain, stronger effect = higher value
Procedure, shortened: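 Yeast carrying a defined mutation is treated with each compound, and growth is compared with that of vehicle-exposed cells to give inhibition.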

[17] = at 5.0 µM (retest, dose inferred, filed as 0.5)
[18] = at 50.0 µM (retest, dose inferred, filed as 5.0)

Measured: growth inhibition

COc1ccc2nc3cccc([N+](=O)[O-])c3c(NCCNCCO)c2c1
active: [1]; at 100.0 µM 94% | [2]; at 33.0 µM 80% | [2]; at 100.0 µM 88% | [3]; at 1.2 µM 80% | [3]; at 3.7 µM 89% | [3]; at 11.0 µM 93% | [3]; at 33.0 µM 95% | [3]; at 100.0 µM 95% | [4]; [18] 98% | [4]; at 50.0 µM 78.2% | [5]; at 1.2 µM 95% | [5]; at 3.7 µM 96% | [5]; at 11.0 µM 96% | [5]; at 33.0 µM 95% | [5]; at 100.0 µM 95%
inactive: [1]; at 1.2 µM -2% | [1]; at 3.7 µM -1% | [1]; at 11.0 µM 4% | [1]; at 33.0 µM 35% | [2]; at 1.2 µM 1% | [2]; at 3.7 µM 21% | [2]; at 11.0 µM 50% | [4]; [17] 67%

O=C(O)c1ccc2cc(Cl)c3ccccc3c2c1
inactive: [6]; at 1.2 µM 1% | [6]; at 3.7 µM 9% | [6]; at 11.0 µM 28% | [6]; at 33.0 µM 55% | [6]; at 100.0 µM 67% | [7]; at 1.2 µM -4% | [7]; at 3.7 µM 3% | [7]; at 11.0 µM 11% | [7]; at 33.0 µM 30% | [7]; at 100.0 µM 43% | [8]; at 1.2 µM 3% | [8]; at 3.7 µM 9% | [8]; at 11.0 µM 17% | [8]; at 33.0 µM 24% | [8]; at 100.0 µM 21% | [9]; at 1.2 µM -1% | [9]; at 3.7 µM -4% | [9]; at 11.0 µM 15% | [9]; at 33.0 µM 41% | [9]; at 100.0 µM 60% | [10]; at 1.2 µM 2% | [10]; at 3.7 µM 12% | [10]; [17] 23% | [10]; at 11.0 µM 31% | [10]; at 33.0 µM 52% | [10]; at 100.0 µM 67% | [11]; at 1.2 µM -5% | [11]; at 3.7 µM 7% | [11]; [17] 1% | [11]; at 11.0 µM 25% | [11]; at 33.0 µM 44% | [11]; at 100.0 µM 54% | [12]; at 1.2 µM 0% | [12]; at 3.7 µM 7% | [12]; at 11.0 µM 20% | [12]; at 33.0 µM 42% | [12]; at 100.0 µM 58% | [13]; [17] 35% | [14]; at 1.2 µM -10% | [14]; at 3.7 µM -13% | [14]; at 11.0 µM 23% | [14]; at 33.0 µM 41% | [14]; at 100.0 µM 57% | [15]; [17] 30% | [16]; at 1.2 µM -4% | [16]; at 3.7 µM 1% | [16]; [17] 17% | [16]; at 11.0 µM 17% | [16]; at 33.0 µM 31% | [16]; at 100.0 µM 30% | [1]; at 1.2 µM -3% | [1]; at 3.7 µM 0% | [1]; at 11.0 µM 15% | [1]; at 33.0 µM 42% | [1]; at 100.0 µM 56% | [2]; at 1.2 µM 0% | [2]; at 3.7 µM 4% | [2]; at 11.0 µM 26% | [2]; at 33.0 µM 49% | [2]; at 100.0 µM 66% | [3]; at 1.2 µM 0% | [3]; at 3.7 µM 8% | [3]; at 11.0 µM 29% | [3]; at 33.0 µM 53% | [3]; at 100.0 µM 68% | [4]; [17] 58% | [5]; at 1.2 µM 2% | [5]; at 3.7 µM 3% | [5]; at 11.0 µM 19% | [5]; at 33.0 µM 39% | [5]; at 100.0 µM 55%
active: [10]; [18] 93% | [10]; at 50.0 µM 94.9% | [11]; [18] 89% | [11]; at 50.0 µM 94% | [13]; [18] 93% | [13]; at 50.0 µM 93.9% | [15]; [18] 92% | [15]; at 50.0 µM 92.8% | [16]; [18] 86% | [16]; at 50.0 µM 91.4% | [4]; [18] 93% | [4]; at 50.0 µM 94.8%

O=C(Nc1cccs1)c1ccccc1
inactive: [6]; at 1.2 µM -5% | [6]; at 3.7 µM -3% | [6]; at 11.0 µM -5% | [6]; at 33.0 µM 3% | [6]; at 100.0 µM 67% | [7]; at 1.2 µM -5% | [7]; at 3.7 µM -6% | [7]; at 11.0 µM -8% | [7]; at 33.0 µM -6% | [7]; at 100.0 µM 48% | [8]; at 1.2 µM -1% | [8]; at 3.7 µM 7% | [8]; at 11.0 µM 10% | [8]; at 33.0 µM 18% | [8]; at 100.0 µM 38% | [9]; at 1.2 µM -1% | [9]; at 3.7 µM -4% | [9]; at 11.0 µM -4% | [9]; at 33.0 µM 5% | [10]; at 1.2 µM -4% | [10]; at 3.7 µM -8% | [10]; [17] -155% | [10]; at 11.0 µM 10% | [10]; at 33.0 µM 42% | [11]; at 1.2 µM -1% | [11]; at 3.7 µM -1% | [11]; [17] -52% | [11]; at 11.0 µM -4% | [11]; at 33.0 µM 3% | [11]; [18] -42% | [11]; at 50.0 µM 30.1% | [11]; at 100.0 µM 51% | [12]; at 1.2 µM 0% | [12]; at 3.7 µM -3% | [12]; at 11.0 µM 0% | [12]; at 33.0 µM 23% | [13]; [17] -67% | [13]; [18] 66% | [13]; at 50.0 µM 65.8% | [14]; at 1.2 µM 0% | [14]; at 3.7 µM -1% | [14]; at 11.0 µM -1% | [14]; at 33.0 µM -1% | [14]; at 100.0 µM 53% | [15]; [17] -65% | [15]; [18] -62% | [15]; at 50.0 µM -0.2% | [16]; at 1.2 µM -12% | [16]; at 3.7 µM -9% | [16]; [17] -68% | [16]; at 11.0 µM -3% | [16]; at 33.0 µM -7% | [16]; [18] 8% | [16]; at 50.0 µM 13.8% | [16]; at 100.0 µM 64% | [1]; at 1.2 µM -1% | [1]; at 3.7 µM -1% | [1]; at 11.0 µM -2% | [1]; at 33.0 µM -2% | [1]; at 100.0 µM 67% | [2]; at 1.2 µM 6% | [2]; at 3.7 µM -5% | [2]; at 11.0 µM -5% | [2]; at 33.0 µM 2% | [3]; at 1.2 µM 0% | [3]; at 3.7 µM -1% | [3]; at 11.0 µM -1% | [3]; at 33.0 µM 3% | [4]; [17] -125% | [5]; at 1.2 µM -6% | [5]; at 3.7 µM -2% | [5]; at 11.0 µM 1% | [5]; at 33.0 µM 4%
active: [9]; at 100.0 µM 88% | [10]; [18] 82% | [10]; at 50.0 µM 94.8% | [10]; at 100.0 µM 92% | [12]; at 100.0 µM 80% | [2]; at 100.0 µM 86% | [3]; at 100.0 µM 86% | [4]; [18] 80% | [4]; at 50.0 µM 94.6% | [5]; at 100.0 µM 94%
